Screens (PubChem)
Compounds with a hit are over-represented: about 5.9% of the library has one in this group of screens.
FBPA coupling cs: coupling enzyme interference in Giardia aldolase counter-screen | coupling enzyme system counterscreen, AmpLite Red fluorescence | activity change, negative = inhibition, % at 58.2 µM, hits read low | 0.67% of 290,000 active; in the data active = activity change below about -30%
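Counterscreen of the coupled detection system alone, without aldolase: glyceraldehyde-3-phosphate coupling enzymes plus AmpLite Red readout. Compounds at 57.5 uM final, 10 min RT preincubation, 20 min RT reaction, fluorescence 525/598 nm.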
RORgamma inh: inhibitors of mouse ROR gamma transcriptional activity; Drosophila S2 Gal4-RORgamma UAS-luciferase reporter, 20 h; AID 2551; Potency, µM (series often up to 53.6 µM), most hits filed as inhibitors; 5.4% of 310,000 active; also: nearly all actives have a fitted effect of over 60% in size
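In this cell-based reporter format, copper sulfate (700 uM final) drives Gal4–ROR gamma fusion expression from a metallothionein promoter in Drosophila Schneider cells; compounds preincubated 1 hr, reporter read after 20 hr at ambient temperature.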
GALK inh: inhibitors of human galactokinase | Purified GALK, Kinase-Glo residual ATP luminescence | Potency, µM (highest dose often 57.5 µM), usual class: inhibitors | 0.007% of 270,000 active | AID 1868
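GALK at 5 nM final was combined with compound, 35 uM ATP and 100 uM galactose in HEPES pH8.0 with MgCl2 and DTT. The reaction ran one hour at room temperature before luminescent ATP detection.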
Gal4-VP16 FLuc: Gal4-VP16 reporter inhibition counter-screen; 3.5% of 310,000 active; Drosophila S2 Gal4-VP16 UAS-luciferase, luminescence, 20 h; Potency, µM (doses to about 53.6 µM), actives largely listed as inhibitors; AID 2546;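 also: Gal4-VP16 expression switched on by copper sulfate through the metallothionein promoter; nearly all actives have a fitted effect of over 50% in size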
TrxR1 substrate: rat thioredoxin reductase 1 substrate activity | purified TrxR1 substrate turnover, NADPH consumption readout | O89049 | 0.01% of 390,000 active | Potency, µM (top dose mostly 114 µM); also: nearly all actives have a fitted effect of over 50% in size
Target sequence (O89049 whole entry, looked up): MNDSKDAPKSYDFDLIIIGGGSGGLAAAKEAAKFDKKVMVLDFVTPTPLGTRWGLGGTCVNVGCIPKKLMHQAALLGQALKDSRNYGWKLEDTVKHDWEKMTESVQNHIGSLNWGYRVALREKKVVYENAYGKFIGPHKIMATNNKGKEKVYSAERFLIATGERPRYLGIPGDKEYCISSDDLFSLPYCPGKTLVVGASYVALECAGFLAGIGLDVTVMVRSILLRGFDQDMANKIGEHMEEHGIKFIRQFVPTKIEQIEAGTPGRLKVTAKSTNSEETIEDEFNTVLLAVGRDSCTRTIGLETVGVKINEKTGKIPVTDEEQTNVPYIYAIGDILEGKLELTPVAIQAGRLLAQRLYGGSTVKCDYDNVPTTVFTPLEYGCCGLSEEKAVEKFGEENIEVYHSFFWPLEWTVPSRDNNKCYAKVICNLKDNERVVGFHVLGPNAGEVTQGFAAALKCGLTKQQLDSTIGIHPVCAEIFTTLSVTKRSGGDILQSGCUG
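Rat TrxR1, dispensed at 90 nM, was prereduced with 400 uM NADPH (final) for 5 min at ~22 deg C, then incubated with compound 15 min before 400 uM selenite. A first-read NADPH fluorescence drop versus no-compound background flagged substrates.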
rTrxR1 inhibitor: inhibitors of rat thioredoxin reductase 1; O89049; recombinant rTrxR1, NADPH fluorescence consumption, selenite substrate; Potency, µM (series often up to 114 µM), most hits filed as inhibitors; 1% of 390,000 active; AID 588453; also: nearly all actives have a fitted effect of over 65% in size
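Rat TrxR1 (90 nM in the dispensed reagent) was pre-reduced with 400 uM NADPH for 5 min at room temperature, then incubated with compound for 15 min. After 400 uM selenite was added, NADPH fluorescence (Ex 340/Em 450 nm) was followed for 8 min.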
A number is an active result; 0 = inactive; ? = inconclusive; - = not tested or not shown; [ ] = remark or other dose. Unless noted, calls follow the shape of the dose curve; as a rule, active = well fitted curve in the direction sought with a large enough effect; inconclusive = small, poorly fitted or top-dose-only effect, or another doubt; inactive = no such curve, though single readings can be large; an effect the other way counts as inactive or inconclusive.

SMILES	FBPA coupling cs	RORgamma inh	GALK inh	Gal4-VP16 FLuc	TrxR1 substrate	rTrxR1 inhibitor
NS(=O)(=O)c1ccc(CCNC(=O)c2cc(-c3ccc(Br)cc3)nc3ccccc23)cc1	0	3.5µM	0	?	0	0
O=S(=O)(c1ccccc1Oc1ccc(Cl)cc1Cl)N1CCCCC1	0	0	-	0	0	0
O=C1/C(=C/c2ccncc2)SC(=S)N1N1CCOCC1	0	0	0	?	0	22µM
O=C(Nc1ccccc1N1CCOCC1)c1cc2ccccc2o1	0	0	0	0	0	0
CCc1ccc(OCc2ccccc2C(=O)Nc2ccc3nc(C)cc(N)c3c2)cc1	0	11µM	-	?	0	0
C=CCNC(=O)c1onc(CSc2ccc(Cl)cc2)c1C(=O)O	0	0	0	0	0	0
Cc1c(CCO)c(=O)n(-c2ccccc2)n1S(=O)(=O)c1c(Cl)cc(Cl)cc1Cl	-39	0	0	0	0	0
C/C(=N\NC(N)=O)c1cc(Cl)cc(Cl)c1O	0	0.89µM	0	10µM	0	0
CCn1cc(Cl)c(C(=O)Nc2nc3ccccc3n2CCN2CCCCC2)n1	0	10µM	0	8.91µM	0	0
O=C(Cn1nnc2ccccc21)c1ccc(Cl)cc1	0	0	0	0	0	0
Cc1ccc(NC(=S)NCc2cccn2C)cc1	0	3.98µM	0	?	0	0
CC1(C)Cc2cccc(OCC(O)CN3CCN(c4ccccn4)CC3)c2O1 (stereo not drawn)	0	0	0	0	0	0
Cc1cc(C)cc(NC(=S)N2CCCC2)c1	-	12.6µM	0	?	0	0
CCOC(=O)CN1NC2(CCCCCC2)NC1=S	0	7.1µM	0	0	0	0
COCCN(C(=S)Nc1ccccc1C)C(C)c1cccs1 (stereo not drawn)	0	?	0	?	0	0
COc1ccccc1-c1nccc(NCc2cnc(C)cn2)n1	0	0	-	0	-	-
COc1ccc(C(=O)NC(=S)Nc2ccc(N3CCCC3)cc2)cc1	0	2µM	0	7.1µM	0	?
COc1cc(-c2noc(C)c2C#Cc2ccc(N)cc2)cc(OC)c1OC	0	0	-	0	0	0
O=C(N/N=C/c1cccnc1)c1ccc2c(c1)OCCO2	0	?	0	14µM	0	0
CCOC(=O)C1=C(CN2CCOCC2)NC(=O)NC1c1cccc([N+](=O)[O-])c1 (stereo not drawn)	0	0	0	0	0	0
NC(=S)N/N=C/c1coc2c(ccc3ccccc32)c1=O	0	5.6µM	0	7.9µM	0	0
Cc1ccc(-c2n[nH]c(=S)n2/N=C/c2c(C)nn(-c3ccccc3)c2C)cc1	0	6.3µM	0	?	0	0
COc1ccc(C(=O)N2CCNC(=O)C2CC(=O)Nc2ccc(C)cc2)cc1 (stereo not drawn)	0	0	0	0	0	0
COc1ccc(C(=O)NC(=S)NCC2CCCO2)cc1 (stereo not drawn)	0	13µM	0	?	0	0
O=[N+]([O-])c1ccc(/C=N/Nc2nc(N3CCCCCC3)nc(N3CCCCCC3)n2)o1	0	11.2µM	0	?	0	0
SMILES	FBPA coupling cs	RORgamma inh	GALK inh	Gal4-VP16 FLuc	TrxR1 substrate	rTrxR1 inhibitor
Cc1ccccc1NC(=O)CSc1nc2ccccc2c(=O)n1C	0	?	0	11µM	0	0
C1CCc2nnc(C3CC3)n2CC1	0	0	0	0	0	0[11.4 µM]
CN(C)C(=O)c1ccc(-c2cncnc2-n2ccnc2)cc1	0	0	-	0	-	-
CC1CCN(C(=O)CSc2nc3ncccc3[nH]2)CC1	-	0	0	0	0	0
Cc1ccc(C(=O)NC(=S)Nc2ccc(CN3CCCCC3)cc2)c(C)c1	0	13µM	0	?	0	?
O=C(O)c1cccc(S(=O)(=O)Nc2cccc(S(=O)(=O)Nc3ccc(Br)cc3)c2)c1	-	-	-	-	0	0
C=CCNC(=O)c1ccc(-c2nc(-c3ccccc3)cs2)cc1	0	0	0	0	0	0
Cc1nc2cc(NC(=O)c3ccco3)ccc2n1C	-	15.8µM	0	?	0	0
Cc1cccc(C(=O)Nc2cccc(C(=O)OCc3cc(=O)n4c5c(sc4n3)CCCC5)c2)c1	-	-	-	-	0	0
COC(Cc1n[nH]c(=S)n1-c1ccccc1)OC	0	0	0	0	0	0
CCCn1nnc(NC(=S)NC(=O)/C=C/c2ccco2)n1	0	0	0	0	0	?
Cc1cc(C(F)(F)F)c(C#N)c(SCC(=O)Nc2nc3ccccc3s2)n1	0	?	0	0	0	0
COCCNC(=O)NC1(C(F)(F)F)Oc2ccc(Cl)cc2O1 (stereo not drawn)	0	?	0	?	0	0
O=C(O)CC/C(=N\Nc1ccc([N+](=O)[O-])cc1S(=O)(=O)N1CCOCC1)c1cccs1	0	0	0	0	0	?
CCOc1ccc(C2C(C(=O)c3ccc(C)o3)=C(O)C(=O)N2CCN2CCOCC2)cc1OC (stereo not drawn)	0	0	0	0	0	56µM
COc1ccc(O)c(C(=O)CC(=O)c2ccccc2C)c1	0	0	0	0.71µM	0	0
Cc1ccc(CNCc2cc3c(C(C)(C)C)nn(-c4ccccc4)c3[nH]c2=O)cc1	0	?	0	13µM	0	0
Cc1cc(/C=C2\SC(=S)N(C)C2=O)c(C)n1-c1ccc(O)cc1	0	?	0	0.63µM	0	0
CC(C)CNC(=S)Nc1ccc(S(N)(=O)=O)cc1	0	0	-	0	0	0
CCOc1ccccc1Nc1nc2ccccc2n1C(C)C	0	10µM	0	0	0	0
NC(=O)CSc1ncc2c(n1)-c1ccccc1N(Cc1ccc(Cl)cc1)S2(=O)=O	-	-	-	-	0	0
CCOC(=O)C1(Cc2cccc(OC)c2)CCN(Cc2cccc(OCC)c2O)CC1	0	?	0	0	0	0
CCCCc1ccc(S(=O)(=O)NNC(=S)NCc2ccco2)cc1	0	8.91µM	0	?	0	0
CCOc1ccc(CCNC(=O)c2nnc(Cc3ccc(F)cc3)o2)cc1OCC	0	0	-	0	0	0
COc1ccccc1NC(=O)c1ccccc1NC(=O)c1ccccn1	-	-	-	-	0	0
SMILES	FBPA coupling cs	RORgamma inh	GALK inh	Gal4-VP16 FLuc	TrxR1 substrate	rTrxR1 inhibitor
O=C(NC(=S)NCC1CCCO1)c1ccc(Cl)cc1Cl (stereo not drawn)	0	11µM	0	?	0	0
Cc1ccc(-c2nc(CN(CC3CCC3)CC3CCCO3)c(C)o2)s1 (stereo not drawn)	0	11µM	0	0	0	0
Cc1nn(-c2ccccc2)c(N2CCCC2)c1/C=N/NC(=O)c1cc2ccccc2cc1O	0	3.5µM	0	3.5µM	0	0
CCOC(=O)c1nn(-c2ccc(F)cc2)c(=O)c2c(N)scc12	0	0	0	0	0	0
NC(N)=NC(N)=Nc1ccc(SC(F)(F)F)cc1	0	?	-	0	0	0
Cc1cccc(NC(=O)CN(C)CC(=O)NC(c2ccccc2)c2ccccc2)c1C	-	-	-	-	0	0
